# Test results published in ChEMBL document CHEMBL4513216, “Probing the Open Global Health Chemical Diversity Library for Multistage-Active Starting Points for Next-Generation Antimalarials” (ACS Infect Dis, 2020).
# Among all 69,000 compounds or so, about 8,600 (12%) showed an effect of 50% or more. Shown is part of a subset that was picked to be rich in strong results.
# System: Plasmodium berghei
# Test: Screen against P. berghei liver stage (PbLuc), transformed with Luciferase, at 10uM
# Assay type: functional, HepG2
# Settings: tested at 10 uM
row,SMILES,INHIBITION [%]
1,CC(=O)NCC1CCN(C(=O)NCCOc2ccc3c(c2)CCC3)CC1,25.1
2,Cc1ccc(CNC(=O)N2CCOCC2C2CC2)cc1F (configuration not stated),49.3
3,Cc1nc2c(cc1C(=O)O)CCN(Cc1ccsc1)CC2,20.4
4,Cc1cc(-c2cnn(CCNC(=O)C3CC3)c2C2CC2)on1,59.7
5,COc1cccc(CCC2CCCN(C(=O)C3=NN(C)C(=O)CC3)C2)c1 (configuration not stated),3.47
6,COc1ccc(CNC(=O)N2CCN(CC(O)C3CC3)CC2)cc1 (configuration not stated),35
7,Cc1ccc(C(=O)NC2CCN(Cc3noc(C(C)C)n3)CC2)s1,7.44
8,CCC(=O)NC(C)c1ccccc1C (configuration not stated),10.06
9,Cc1sc(NC(=O)CN(C)CCOc2cccc(F)c2)c(C)c1C,9.14
10,CC(C)c1ccc(C(CN)N2CCc3sccc3C2)cc1 (configuration not stated),82.2
11,CCOCC(O)CN1CCN(C(=O)c2cc(C)ccc2F)CC1 (configuration not stated),-59.4
12,C1CCC(NCCN2CCOCC2)C1,5.41
13,O=C(N1CCCC1)N1CCOCC2(CCN(Cc3cccs3)C2)C1 (configuration not stated),66.8
14,CSC1(CNC(=O)c2cccc(-n3cccn3)c2)CCOCC1,-46.4
15,Cc1nc(CN2CCCC(NCc3cnc(C(C)(C)C)s3)C2)no1 (configuration not stated),-19.6
16,CC(=Cc1ccccc1)CNCc1cccc(C(N)=O)c1,4.3
17,Cn1ccnc1CN1CCN(CCOc2ccccc2F)CC1,7.27
18,O=C(CC1CN(Cc2ccccc2)CCO1)NC1CCSCC1 (configuration not stated),35.1
19,CC(=O)N1CCO[C@@H]2CN(Cc3ccccc3Cl)C[C@@H]2C1,38.5
20,Cc1cc(C(=O)N2CC[C@H](N3CCN(C)CC3)[C@H](CCCO)C2)n(C)n1,-27.5
21,CC1(c2ccccc2)CCCN(Cc2nnc(-c3cccnc3)o2)C1 (configuration not stated),5.91
22,COCCN1C[C@H]2CCN(C(=O)Nc3ccccc3C)CC[C@H]2S1(=O)=O,34.6

row,SMILES,INHIBITION [%]
1,Cc1cc(C)cc(CN2CCC3(CC2)CC(Nc2ncccn2)CO3)c1 (configuration not stated),50.7
2,O=C(NCCn1ccc(-c2ccncc2)n1)c1ccncc1,26.4
3,Cn1c2ncccc2c(=O)n1CC(=O)Nc1ccc(F)c(F)c1,41.8
4,Cc1nn(CCNS(=O)(=O)c2ccccc2)c(C)c1Cl,48.3
5,O=C(Cn1cccn1)NCC1(c2ccccc2)CC1,-8.3
6,CN(Cc1ccon1)C(=O)C1CC(=O)N(Cc2cccnc2)C1 (configuration not stated),-49.3
7,COc1ccc2c(c1OC)Cc1c-2nc(N)c(C#N)c1C1CCOC1 (configuration not stated),40.5
8,Cc1ccccc1C(C(=O)NCCS(C)(=O)=O)N(C)C (configuration not stated),22.6
9,O=C(Nc1cccnc1N1CCCC1)C1CCS(=O)(=O)C1 (configuration not stated),-7.35
10,CCS(=O)(=O)CC(=O)NC(C)c1ccccc1Oc1ccccc1 (configuration not stated),-3.94
11,Cc1ccc2c(c1)C(NC(=O)N(C)C)CC21CCN(CC2CC2)CC1 (configuration not stated),22.4
12,c1cncc(N2CCOCC3(CCCN(Cc4cccs4)C3)C2)c1 (configuration not stated),59.1
13,c1csc(CNCC2COCc3c(-c4ccoc4)nnn3C2)n1 (configuration not stated),13.1
14,CN(CC(=O)N1CCc2[nH]c3ccc(F)cc3c2C1)CC1OCCO1,22.9
15,COCCN1CCC2(CCN(c3ncccn3)CC2)C1=O,34.6
16,Cc1cccc(Cc2cc(C)nc(C3CCCNC3)c2)c1 (configuration not stated),54.5
17,O=C(c1ccsc1)N1CCC(c2nnc(C3CC3)o2)CC1,14.3
18,CCC(=O)Nc1ccc(F)cc1OC,27.6
19,O=S(=O)(NC[C@]12COC[C@H]1CN(CCc1ccccc1)C2)C1CC1,24.9
20,Cn1cccc1C(=O)NC(C)(C(N)=O)c1cccc(C(F)(F)F)c1 (configuration not stated),61.1
21,Cc1n[nH]c(C)c1CCC(=O)N1CCc2c(nc[nH]c2=O)C1,10.7
22,Cn1cnc2cc(CCC(=O)Nc3nc[nH]n3)ccc21,39.2

row,SMILES,INHIBITION [%]
1,COc1ccc(CN(C)C(=O)Cc2c(C)nn(C)c2C)cc1F,73.6
2,Cc1cc(S(=O)(=O)NCC(C)(C)N)c(F)cc1F,48.8
3,CNC(=O)c1cc2c(s1)CCN(C(=O)CCC1CCCN(C)C1)C2 (configuration not stated),42.6
4,COCCN(CCOC)c1nc2c(s1)c(C)nn2C,65.6
5,COC(=O)Cn1ccc(=O)c2ccc(OC)cc21,-20
6,COCCN1CCC(c2nc3ccc(NC(C)C)cn3n2)CC1,19.5
7,CC(C)(O)CN1CCN(C(=O)c2cccn2Cc2cccnc2)CC1,34.6
8,O=C(C1CN(Cc2ccsc2)Cc2ccnn2C1)N1CCCC1 (configuration not stated),15.7
9,CCn1nc(C)c(S(=O)(=O)Nc2ccccc2C(=O)OC)c1C,29.7
10,Cc1cc(NC(=O)c2nc(N3CCCC3)ncc2Cl)nc(C(C)C)n1,66.8
11,Cc1nc(CN2C[C@@H]3CN(C(=O)c4cccn4C)C[C@@H]3C2)cs1,16.1
12,COc1cccc(CN2C[C@@H]3COC[C@]3(CNC(=O)C3CC3)C2)c1,43
13,COCCCc1nc(-c2ccc(S(=O)(=O)N3CCCC3)cc2)cs1,61
14,c1csc(CN2CCc3c(CNc4nncs4)cncc3C2)c1,42.7
15,Cc1noc(C)c1-c1nc(N(C)CCN(C)C)ncc1-c1cnccn1,2.71
16,Cn1cc(-c2nc(CN3CCCCC3Cn3cncn3)cs2)cn1 (configuration not stated),-91.6
17,CC(C)Nc1cccc(CNC(=O)N2CCCC2)c1,24.2
18,CCNC(=O)NCCCn1nc2ccccn2c1=O,-12.2
19,COCCNc1nc(-c2ccc(S(=O)(=O)N3CCCCC3)cc2)cs1,-1.16
20,CCn1cc(CN2CCN(C(=O)N3CCOCC3)CC2)cn1,43.4
21,CCCc1cncnc1N1CCC(NCCc2nc(O)cc(O)n2)CC1,8.23
22,COc1ccc(C[C@H]2CN(C(=O)c3cc(C)no3)CC[C@H]2OC)cc1,-22.1

row,SMILES,INHIBITION [%]
1,CN1CCC(N[C@@H]2CO[C@H](CNC(=O)c3cccs3)[C@H]2O)CC1,17.4
2,O=C(Cn1cccn1)Nc1ccc(N2CCCCC2)cc1,50.2
3,O=C(Nc1ccc(-c2ccccc2)cc1)N1C[C@@H]2CNC[C@]2(C(=O)O)C1,41.5
4,NC(=O)C1CCN(C(=O)NCCNc2ccccn2)CC1,21.9
5,COc1cc(C)c(S(=O)(=O)CC(=O)N(C)C(C)C)cc1OC,11.5
6,c1ccc(N2CCCC3(CCN(Cc4nccs4)C3)C2)nc1 (configuration not stated),29.1
7,CCC[C@H]1CN(Cc2nccn2C)C[C@@H]1NC(=O)C1(COC)CCC1,31.2
8,CCc1nccn1-c1nccnc1C1CCN(C(=O)COC)CC1,67.7
9,Cc1nc(CCN(C)C(=O)CN2C(=O)OC[C@@H]2c2ccccc2)no1,44.3
10,Cc1nc(C)c(C(C)NCc2c(C)nn(C)c2N(C)C)s1 (configuration not stated),-15.1
11,O=c1c2cn[nH]c2nc(SCCN2CCCC2)n1-c1ccccc1,17.7
12,CN(C)[C@H]1CCCCN(C(=O)c2cccc(-c3cccc(F)c3)c2)C1,60.4
13,COCCC1COC2(CCN(C(=O)c3ccncc3)CC2)C1 (configuration not stated),74.2
14,Cc1cc(-c2cnc(N3CCCCCC3)nc2-c2cccnc2C)on1,59.3
15,Cc1ccc(NC2(C(=O)NCCCc3c(C)n[nH]c3C)CCCC2)cc1,-40.9
16,Cc1nc(NC(=O)c2c(-n3cnnn3)sc3c2CCC3)sc1C,93.7
17,Cc1ccc(-c2noc(C3CCN3C(=O)c3ccn(C)n3)n2)s1 (configuration not stated),23.95
18,CC(C)n1cnnc1CN(C)C(=O)C1CCCN(CC(N)=O)C1 (configuration not stated),4.25
19,CC1c2ncc(COCC3CC3)n2CCN1C(=O)c1ccnnc1 (configuration not stated),-27
20,CC(=O)C(C)CC(=O)N(Cc1cccc(C)c1)C(C)C (configuration not stated),68.4
21,Cc1nc(CN2CCCN(C(=O)COCC3CC3)CC2)cs1,43.2
22,Cc1nc[nH]c1C(=O)NCc1cccnc1N(C)C1CCCCC1,26.8

row,SMILES,INHIBITION [%]
1,CC(Cn1cc(Br)cn1)C(=O)Nc1ccc(C(N)=O)cc1 (configuration not stated),72.7
2,CCc1noc(C(C)N2CCCN(Cc3noc(C4CC4)n3)CC2)n1 (configuration not stated),15.7
3,Cc1sc(NC(=O)CCC(=O)O)c(C(N)=O)c1-c1ccc(Cl)cc1Cl,41.6
4,CN(Cc1nc(CS(C)(=O)=O)no1)c1ccccc1,19.7
5,Cc1ccc(CNC(C)c2nnc3n2CCCC3)o1 (configuration not stated),-4.48
6,CCn1cc(S(=O)(=O)NC(CO)Cc2c[nH]c3ccccc23)cn1 (configuration not stated),19.3
7,Cn1ccnc1C(NCc1ccc(Br)cc1)c1ccccc1 (configuration not stated),-32.9
8,CN1CCC(c2cccc(CCC(=O)NCC(N)=O)n2)CC1,-6.92
9,CCC(C)c1noc(C2CCN(C(=O)Cn3nc(C)cc3C)CC2)n1 (configuration not stated),40.8
10,O=C1NC(C(=O)NCc2cccnc2Oc2ccccc2F)CO1 (configuration not stated),-12.1
11,CN(C)c1cc(C2CCCN(S(=O)(=O)c3cn[nH]c3)C2)ccn1 (configuration not stated),85.7
12,Cc1nc(N2CCOCC2)nc2c1CCN(c1nccs1)CC2,37.8
13,CCN1CCCC12CCN(Cc1cccnc1OC)CC2,42.3
14,Cn1cc(C2CCCN2C(=O)Cc2coc(-c3ccccc3)n2)cn1 (configuration not stated),13.9
15,CC1COCCN1Cc1noc(C(C)(C)C)n1 (configuration not stated),38.7
16,Cc1cc(Br)cnc1NCCN1CCC(N(C)C)CC1,64
17,COC(=O)c1ccc(N2CCN(CCS(C)(=O)=O)C(C)C2)cc1 (configuration not stated),0.411
18,Cc1occc1C(=O)N1CCC2(CCN(Cc3ccccn3)C2=O)C1 (configuration not stated),65.7
19,Cc1ccc2nc(CN(C)Cc3n[nH]c4c3CCCCC4)[nH]c2c1C,69.6
